17 molecules from PubChem BioAssay can be followed below.

The test system of assay [1] is Plasmodium falciparum Sir2 (PF13_0152, Sir2A). Description: Plasmodium falciparum Sir2A binding compounds – biochemical, small-molecule microarray, 635 nm fluorescence, primary screen (AID 1098).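 Also: score merges spot fluorescence intensity with its signal-to-noise ratio.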 The conditions noted are these: fluorescence 635 nm, higher = more signal.
Assay [2] is described as follows: probe aDKK1 binding to arrayed compounds – biochemical, biotinylated probe, 635/667 nm fluorescence, primary screen (AID 1099).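 Also: score merges 667nm spot fluorescence with signal to noise across triplicate slides; reference of the scale not given here.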 The conditions noted are these: small-molecule microarray, higher = more signal.
Assay [3] is described as follows: probe aCHRDL2 binding to arrayed compounds – biochemical, biotinylated probe, 635/667 nm fluorescence, primary screen (AID 1100). The conditions noted are these: small-molecule microarray, higher = more signal.
Assay [4] can be described thus: change in splice reporter luminescence, either direction, cell-based, HEK293, spliceosome inhibition project, primary screen (AID 1101).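 Also: HEK293 cells carrying a splicing-competent luciferase reporter gene; test concentration not given here.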 The conditions noted are these: HEK293 splicing luciferase reporter, 24 h, higher = more signal, called active from +8 up or from −8 down. On the technique in general: Reporter assays use an easily measured gene product as a stand-in for the process of interest.

Assay [5] has as its target Fibroblast growth factor 10 (Homo sapiens) (UniProt O15520). Briefly: compounds binding fibroblast growth factor 10 – biochemical, small-molecule microarray, 635 nm fluorescence, primary screen (AID 1102). The conditions noted are these: FGF10 binding, fluorescence 635 nm, higher = more signal.
Assay [6] has as its system glycogen synthase kinase-3 (GSK3A per assay name; protocol says GSK3B). Briefly: compounds binding glycogen synthase kinase-3 – biochemical, small-molecule microarray, 635 nm fluorescence, GSK3A, primary screen (AID 1103). Also: the record names both GSK3A and GSK3B. The conditions noted are these: fluorescence 635 nm, higher = more signal.
Assay [7] has as its target Epidermal growth factor receptor (Homo sapiens) (UniProt P00533). Briefly: compounds binding epidermal growth factor receptor – biochemical, small-molecule microarray, 635 nm fluorescence, primary screen (AID 1104).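 Also: score merges 667 nm emission intensity with spot signal to noise over triplicate slides.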 The note with it: EGFR binding, higher = more signal.
Assay [8] addresses Follistatin-related protein 3 (Homo sapiens) (UniProt O95633). Description: compounds binding follistatin-related protein 3 – biochemical, small-molecule microarray, 635 nm fluorescence, primary screen (AID 1105).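 Also: score merges emission near 667 nm and signal to noise per printed spot across three slides.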 The conditions noted are these: FSTL3 binding, higher = more signal.
The target in assay [9] is Dickkopf-related protein 1 (Homo sapiens) (UniProt O94907). Briefly: small molecules binding DKK1 protein – biochemical, small-molecule microarray, 635 nm fluorescence scan, primary screen (AID 1106).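 Also: score merges emission near 667 nm with signal to noise over three replicate slides.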 The note with it: higher = more signal.
Assay [10] concerns Inhibin beta A chain (activin A). Briefly: small molecules binding activin A – biochemical, small-molecule microarray, 635 nm fluorescence scan, primary screen (AID 1107).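 Also: mouse activin A protein probed at 4.33 µg/mL on printed slides; score merges bound-protein fluorescence near 667 nm with spot signal-to-noise.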 The note with it: INHBA, higher = more signal.

Molecules are shown by their SMILES. Calls of active or inactive are those of the source.

Chain of Epidermal growth factor receptor (Homo sapiens) (P00533 whole entry, looked up): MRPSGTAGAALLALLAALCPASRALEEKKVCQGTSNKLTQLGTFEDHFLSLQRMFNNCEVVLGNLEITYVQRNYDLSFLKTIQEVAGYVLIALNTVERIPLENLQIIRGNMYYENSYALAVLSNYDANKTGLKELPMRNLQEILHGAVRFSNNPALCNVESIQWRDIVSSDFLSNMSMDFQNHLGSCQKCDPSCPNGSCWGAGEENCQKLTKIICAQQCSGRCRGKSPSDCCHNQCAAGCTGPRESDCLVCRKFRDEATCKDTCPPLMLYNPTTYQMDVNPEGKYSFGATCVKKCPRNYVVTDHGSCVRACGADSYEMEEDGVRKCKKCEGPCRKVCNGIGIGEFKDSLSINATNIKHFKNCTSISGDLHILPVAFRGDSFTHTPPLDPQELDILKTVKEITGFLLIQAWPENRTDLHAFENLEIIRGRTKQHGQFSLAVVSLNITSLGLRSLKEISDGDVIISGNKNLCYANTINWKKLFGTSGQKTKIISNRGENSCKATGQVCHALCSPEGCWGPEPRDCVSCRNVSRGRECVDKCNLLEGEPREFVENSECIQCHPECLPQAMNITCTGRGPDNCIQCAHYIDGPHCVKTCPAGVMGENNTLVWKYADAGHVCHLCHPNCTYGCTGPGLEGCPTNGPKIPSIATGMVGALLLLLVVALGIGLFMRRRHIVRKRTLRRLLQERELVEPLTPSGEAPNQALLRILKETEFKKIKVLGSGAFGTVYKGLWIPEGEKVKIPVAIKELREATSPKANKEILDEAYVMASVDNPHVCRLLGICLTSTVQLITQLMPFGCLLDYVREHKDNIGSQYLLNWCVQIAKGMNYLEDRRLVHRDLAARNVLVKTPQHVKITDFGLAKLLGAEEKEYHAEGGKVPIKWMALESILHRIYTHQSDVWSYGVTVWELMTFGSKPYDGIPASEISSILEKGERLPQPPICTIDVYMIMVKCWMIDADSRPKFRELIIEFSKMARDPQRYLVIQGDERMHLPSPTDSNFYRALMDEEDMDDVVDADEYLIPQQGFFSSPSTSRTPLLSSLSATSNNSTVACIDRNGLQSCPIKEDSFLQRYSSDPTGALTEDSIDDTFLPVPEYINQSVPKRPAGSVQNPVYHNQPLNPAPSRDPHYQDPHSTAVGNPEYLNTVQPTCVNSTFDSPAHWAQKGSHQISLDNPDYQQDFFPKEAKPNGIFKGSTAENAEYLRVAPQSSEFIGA
Chain of Follistatin-related protein 3 (Homo sapiens) (O95633 whole entry, looked up): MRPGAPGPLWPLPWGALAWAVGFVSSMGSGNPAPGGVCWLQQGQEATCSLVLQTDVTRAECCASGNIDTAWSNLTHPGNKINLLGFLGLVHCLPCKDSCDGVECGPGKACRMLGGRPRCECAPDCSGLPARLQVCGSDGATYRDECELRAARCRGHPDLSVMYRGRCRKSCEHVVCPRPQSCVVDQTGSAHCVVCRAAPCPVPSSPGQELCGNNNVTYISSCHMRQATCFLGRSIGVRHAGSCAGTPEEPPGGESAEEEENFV
Chain of Fibroblast growth factor 10 (Homo sapiens) (O15520 whole entry, looked up): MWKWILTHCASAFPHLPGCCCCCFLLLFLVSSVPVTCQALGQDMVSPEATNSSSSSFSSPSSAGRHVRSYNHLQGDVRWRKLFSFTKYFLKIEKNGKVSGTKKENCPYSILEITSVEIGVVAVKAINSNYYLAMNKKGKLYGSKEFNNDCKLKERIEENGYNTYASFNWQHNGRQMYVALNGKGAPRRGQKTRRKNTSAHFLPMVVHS
Chain of Dickkopf-related protein 1 (Homo sapiens) (O94907 whole entry, looked up): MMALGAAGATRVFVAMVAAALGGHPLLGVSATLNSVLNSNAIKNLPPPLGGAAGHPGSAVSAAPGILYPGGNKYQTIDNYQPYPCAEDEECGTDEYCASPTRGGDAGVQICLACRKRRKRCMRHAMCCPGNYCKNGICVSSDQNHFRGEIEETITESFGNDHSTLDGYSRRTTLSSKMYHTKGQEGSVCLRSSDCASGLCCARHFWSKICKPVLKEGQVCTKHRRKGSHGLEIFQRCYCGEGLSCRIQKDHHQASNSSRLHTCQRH

For the molecule `COCOc1ccc(Br)cc1C(=O)[C@@H]1O[C@H]1c1cccc(OC)c1`, the composite z-score in assay [1] is 0.82; in assay [2], -0.0616; in [3], -0.0631; in assay [5], 0.152; in assay [6], 0.117; in assay [7] it was 0.284. Moreover, the composite z-score in assay [8] stood at 0.16; in assay [9], 0.219; in [10], 0.849. In assay [4], the z-score was -0.455 (inactive).
Take `CC(C)=CCCC(C)=CCON=C1C[C@@H](O)[C@@H](O)[C@@H]2[C@@H]3C(=O)N(Cc4ccccc4)C(=O)[C@@H]3CC[C@@H]12`: the composite z-score in [1] was 0.786; in assay [2], -0.382; in assay [3], -1.12; in assay [5], 1.14; in [6] it was 0.279; in [7] it was 0.696. Also, the composite z-score in assay [8] was found to be 0.955; in [9], 1.04; in assay [10], 1.09. The z-score in assay [4] is -0.216 (inactive).
Take `COC(=O)[C@@H]1CC[C@H](C)[C@@H](c2ccc(C)cc2)N1C(=O)c1ccc(C=NO[C@H](C)c2cn([C@@H]3COC[C@H]3O)nn2)cc1`: the composite z-score is 0.266 in assay [1]; -0.132 in [2]; -0.369 in [3]; 0.718 in [5]; 0.891 in assay [6]; 0.67 in assay [7]. The composite z-score in assay [8] is 0.66; in assay [9], 0.831; in [10] it was -1.14. Further, the z-score in [4] is 0.0134 (inactive).
As for `COc1ccc(O[C@H]2C=C[C@@H](c3ccccc3)O[C@@H]2COC(=O)CCC(C)=NOC(C)CN2CCCc3nc(C)c(C)cc32)cc1` (stereo not given in full), the composite z-score is 0.817 in [1]; -0.176 in assay [2]; -0.433 in [3]; 0.753 in assay [5]; 1.03 in [6]; 0.517 in assay [7]. The values for the composite z-score in assay [8], in assay [9] and in assay [10] were 0.889, 0.524 and 0.465, respectively. The z-score in [4] was 0.063 (inactive).
For the molecule `CCOC(=O)[C@H](CC(C)C)NC(=O)CCC1CC(OC(=O)NCCc2ccc(F)cc2)CC2(CCCC(COC(=O)NCC3CCCCC3)O2)O1` (stereo not given in full), the composite z-score in assay [1] was 0.0149; in assay [2] it was -0.227; in assay [3], -0.283; in assay [5] it was 0.953; in [6] it was 0.293; in [7] it was 0.432. The composite z-score in assay [8] is 0.8; in [9] it was 0.479; in [10], -0.174. Further, the z-score in [4] was -0.152 (inactive).
`COC(=O)CC=C[C@@H](C)[C@@H](C=NO[C@@H]1O[C@H](COC(C)=O)[C@@H](OC(C)=O)[C@H](OC(C)=O)[C@H]1OC(C)=O)NS(=O)(=O)c1ccc(C)cc1`: the composite z-score in assay [1] is -0.119; in assay [2] it was -0.268; in [3] it was -0.645; in [5], 0.626; in assay [6], -0.448; in assay [7] it was 0.504. The composite z-score was -0.212 in [8], 0.833 in assay [9] and -1.58 in [10]. In [4], the z-score was -0.15 (inactive).
Regarding `O=C(NN=C1C[C@@H](O)[C@@H](O)[C@@H]2[C@@H]3C(=O)N(Cc4ccccc4)C(=O)[C@@H]3CC[C@@H]12)OCc1ccccc1`, the composite z-score was 0.0168 in [1]; -0.293 in assay [2]; -0.284 in assay [3]; 0.0818 in assay [5]; 0.329 in assay [6]; 0.263 in assay [7]. Also, the composite z-score is 0.31 in assay [8], 0.357 in [9] and 0.198 in assay [10]. Further, in assay [4], the z-score is -0.566 (inactive).
For the molecule `CC=CC1=C(CO)C(=O)[C@@H]2O[C@@H]2C1=O`, the composite z-score in [1] was 0.148; in assay [2], -0.703; in [3] it was -1.79; in [5], 0.799; in [6], 0.571; in [7], 1.01. For the same molecule, the composite z-score in [8] amounted to 1.17; in assay [9] it was 1.57; in assay [10], 1.49. For the same molecule, the z-score in assay [4] is -0.546 (inactive).
With `COC(=O)C1=C(C)N(Cc2ccccc2)[C@]23O[C@](C(=O)OC)(C(=O)N2[C@@H]1c1ccccc1)C(C(=O)OC)=C3C(=O)OC`, the composite z-score in [1] was 1.16; in assay [2], -0.389; in assay [3] it was -0.562; in assay [5], 1.24; in [6], 1.06; in assay [7], 0.7. In addition, the results for the composite z-score in [8], in [9] and in [10] were 0.84, 0.757 and 0.226, respectively. Also, the z-score in assay [4] was -2.35 (inactive).
With `CO[C@H]1COC(=O)CC=C[C@H](C)COC(=O)[C@@H](C)NC(=O)CC=C[C@@H]1C`, the composite z-score was 1.56 in assay [1]; -0.335 in assay [2]; -1.42 in assay [3]; 0.337 in [5]; 0.913 in assay [6]; 1.32 in assay [7]. Besides, the composite z-score in assay [8] worked out at 1.47; in [9], 1.65; in assay [10], 0.872. The z-score in assay [4] is -1.31 (inactive).
Regarding `Cc1ccc(S(=O)(=O)N[C@@H]2COC(=O)[C@@H](C)COC(=O)CC=C[C@H]2C)cc1`, the composite z-score in [1] is 0.154; in [2], -0.324; in [3], -0.352; in assay [5], 0.424; in [6] it was 0.513; in assay [7] it was 0.545. In addition, the composite z-score in assay [8] is 0.66; in assay [9], 0.56; in assay [10], 0.13. The z-score in assay [4] is 0.00914 (inactive).
With `COc1ccc(COC(=O)NN=C2C[C@@H](O)[C@@H](O)[C@@H]3[C@@H]4C(=O)N(c5cccc(Oc6ccccc6)c5)C(=O)[C@@H]4CC[C@@H]23)cc1`, the composite z-score in assay [1] was -0.0785; in [2], 0.557; in assay [3], 1.28; in assay [5], -0.518; in [6], -1.2; in assay [7] it was -0.322. For the same molecule, the composite z-score was -1.07 in [8], -0.89 in assay [9] and 0.247 in assay [10]. For the same molecule, the z-score in assay [4] is -0.161 (inactive).
Take `Cc1ccc(S(=O)(=O)NC(CCc2ccccc2)CC(=O)C(C)(C)C)cc1` (stereo not given): the composite z-score was 0.491 in assay [1]; -0.32 in assay [2]; -0.459 in assay [3]; 0.465 in assay [5]; 0.667 in [6]; 0.589 in assay [7]. The composite z-score is 0.758 in assay [8], 0.661 in [9] and -0.114 in assay [10]. Moreover, in assay [4], the z-score was -0.327 (inactive).
Turning to `COc1cccc([C@H]2Oc3ccc(OC)cc3C(=NO[C@@H]3O[C@H](COC(C)=O)[C@@H](OC(C)=O)[C@H](OC(C)=O)[C@H]3OC(C)=O)[C@@H]2O)c1`, the composite z-score was -0.531 in [1]; 0.0366 in [2]; -0.0882 in [3]; 0.261 in assay [5]; -0.157 in [6]; 0.344 in [7]. Also, the composite z-score in [8] was 0.0855; in [9], 0.0647; in assay [10], -0.43. For the same molecule, in [4], the z-score was 0.598 (inactive).
Take `CC(C)CON=C1C[C@@H](O)[C@@H](O)[C@@H]2[C@@H]3C(=O)N(Cc4ccc5c(c4)OCO5)C(=O)[C@@H]3CC[C@H]12`: the composite z-score in [1] is 0.191; in assay [2], -0.222; in assay [3], -0.608; in [5] it was 1.14; in assay [6], 0.589; in assay [7], 0.216. The composite z-score in assay [8] is 0.671; in [9] it was 0.178; in assay [10], -0.374. Besides, the z-score in assay [4] is 0.31 (inactive).
`CCOC(=O)[C@H](Cc1ccccc1)NC(=O)CCC1CC(OC(=O)NCCc2ccc(F)cc2)CC2(CCCC(COC(=O)NCCc3ccc(Cl)cc3)O2)O1` (stereo not given in full): the composite z-score was 0.54 in assay [1]; -0.0724 in assay [2]; -0.379 in assay [3]; 0.319 in [5]; 0.691 in [6]; 0.401 in assay [7]. For the same molecule, the composite z-score in [8] stood at 0.422; in [9], 0.555; in assay [10], 0.018. In addition, the z-score in [4] is -0.0219 (inactive).
As to `CC(CCN1CCCc2nc(C)c(C)cc21)=NOC(C)CN1CCCCc2nc(C)c(C)cc21` (stereo not given), the composite z-score is 1.16 in [1]; 0.0616 in assay [2]; -0.271 in assay [3]; 1.14 in [5]; 1.28 in assay [6]; 1.2 in assay [7]. Besides, the composite z-score is 1.42 in [8], 1.18 in assay [9] and 1.43 in assay [10]. Further, the z-score in assay [4] is 0.322 (inactive).
